# Results from the supplement of paper PMC11417369.
# ± gives the standard deviation of the averaged measurements. In all, about 25,000 sequences were measured (“ln(normalized median fluorescence intensity)”: median about 10, highest 2% from about 12 on). Shown is part of a subset that was picked to be rich in the highest values.
# System: PfAP2-G AP2 domain (GST-tagged)
# Assay: gcPBM binding intensity (ln(normalized median fluorescence intensity)); higher = stronger DNA binding
# In short: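 An Agilent 4 × 180k array carrying primer-extended double-stranded 36-bp intergenic genomic probes and negative controls received GST-tagged P. falciparum DNA-binding domains expressed in E. coli, about 25 μg on average, for 1 h. The binding buffer contained 1× PBS, 1% milk, 0.2 mg/ml BSA, 0.5% salmon testes DNA and 0.03% Triton X-100. Binding intensity is the top Masliner-normalised natural-log median intensity across replicate spots of either probe orientation, read after Alexa488 anti-GST antibody staining and a 488 nm scan.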
row,Sequence,gcPBM binding intensity (ln)
1,CATTATTCATTTTGGATGCACTGACAGAAAAATGGT,10.4 ± 0.18
2,TAAAATGAAGGAATATGTACATAAATAAACATATAT [XGTACX_site6266],11.2 ± 0.63
3,AAAATATATACACAAACATGCATATAATAAATAAAT [TGCATGCA_site711],9.895 ± 0.064
4,TGAAATTTATAATAGTGTACAAAGAAAAAAAAAAAA [XGTACX_site4965],11 ± 0.78
5,TTTTCTCAATTTTGGTGTACTTTTTTCTTAACACAT [XGTACX_site8918],11.7 ± 1
6,ATAATAATATTGTGTACACAATAATTTGTCAAATCA [CACACA_site6019],11.7 ± 0.86
7,AAAAAAAAAATTTACTGTACACATTTGGGATACTCA [XGTACX_site5191],11.7 ± 0.76
8,ATATTAGAAATATGAATAGAAAGAATATATAAGTAT [CACACA_negctrl_site682],9.76 ± 0.37
9,TATATCTGTAAATGCACACATATGTGGATATACTTA [CACACA_site5013],10.1
10,ATAATCTGACAAATGTGTACACATATATATATATAT [XGTACX_site2379],11.6 ± 0.97
11,AACAATTATTGTAATGCATGCACTGAATATAGAAAG [TGCATGCA_site889],10.2 ± 0.18
12,CATATTAAGATGTGTACACATTTTTATTTTTTTTTT [CACACA_site4425],11.6 ± 0.93
13,AAAAAAGATATATAAACACACATATTTATATACACA [CACACA_site6866],9.66 ± 0.16
14,AATATTTATTTTACATGTACTTATTTTTCTTTTAAC [XGTACX_site3631],11.4 ± 0.88
15,TACTATGCCCCATATAAACACACAAATAAAAAGAAT [CACACA_site8857],10.2 ± 0.21
16,CATCTTATATAATCATGTACATATAGAGACTTCTTT [XGTACX_site7685],11.1 ± 0.63
17,ATATATAATATATACACACACATGTATATATAAATA [CACACA_site1968],9.87 ± 0.16
18,ATGACATATAAATATACACACATACGTAAGTATATT [CACACA_site5058],9.96 ± 0.11
19,AAGGCATACAATACCTGTACGCAACCTTAAAAAGAA [XGTACX_site6070],11.5 ± 0.91
20,ATCATATGTATGGTGGTGCATTATGCATGAATTTTA [GTGCAC_site9798],10.1 ± 0.18
21,AAGTCAATTTTTTTTTTTTTTTTTTAACTTATTAAT [TGCATGCA_negctrl_site14],9.605 ± 0.078
22,CCCATATTATAGGTGTGTACATAAAAGTATATATAA [XGTACX_site3629],11.6 ± 0.95
23,ATTTTTTTTTAATGCAAAAGGTGATGATCGGTCATA [CACACA_negctrl_site959],10.2 ± 0.35

row,Sequence,gcPBM binding intensity (ln)
1,AACACCAAACAAAGGTGTACATATAGGAAAAAATCT [XGTACX_site1006],11.3 ± 0.81
2,TTATTATGCTGAGTACGTACTTATATAAGAATAGCA [XGTACX_site2955],11.8 ± 1
3,AGGCACAAAATTAAATGTACATATATATATATATAT [XGTACX_site3323],11 ± 0.6
4,TGTACAACAATTTTTGCACACACCAAAACATAAAAT [CACACA_site1598],11.1 ± 0.2
5,TTAAAGCTTGCATATACACACATACATAAATTCATA [CACACA_site7208],10 ± 0.18
6,TGGTGTTTTTTTTAATGTACTTATAAAATAATACAT [XGTACX_site6574],11.4 ± 0.83
7,ATAACAAATATGATAGCATGCTACATATTACAACTT [TGCATGCA_site524],9.71 ± 0.16
8,TAATAAAAAATATATACACACAAATAAATAAATAAA [CACACA_site4037],9.77 ± 0.071
9,AAATAATTTATAAATAAATACATTGTTACTTTTTCT [GTGCAC_negctrl_site639],9.62 ± 0.29
10,TATAAATATAAATACTGTACATTATATTATATAATA [XGTACX_site2480],11 ± 0.71
11,TTAATCTTTCCTACATGTACACACAGAAAAAAAAAA [XGTACX_site5213],11.5 ± 1
12,ATTTTTTAAATGAGGCGTACACAAAAATATAATTAC [XGTACX_site7087],11.7 ± 1.1
13,AATAATAAATTATGGTGTACGCATTTGTATATATAC [XGTACX_site5417],11.7 ± 0.98
14,TGATTATCCTATATATATTTCATAATGGAAAAAAAT [TGCATGCA_negctrl_site444],9.89 ± 0.35
15,ATATAATAGTTATATTGTACATAAATTATACACCTT [XGTACX_site628],11 ± 0.5
16,TAATAAATAAAATAGAGTACAGGGATTTCATTAAAT [XGTACX_site8979],11.4 ± 0.82
17,CCTTATACGATATTATGTACGCATATGTGCATTTTT [XGTACX_site1570],11.5 ± 1
18,TTTTAATGTACCAGTGTGCACCTTGCGTACATATTA [GTGCAC_site9957],11.6 ± 0.97
19,ATATGATCATTTTATCATTTTGCTTTTTCTTTTTTT [CACACA_negctrl_site1325],9.4 ± 0.42
20,AATTTTATTTAAAGTGCATGTAAAATTAAAACTTTT [TGCATGCA_site989],10 ± 0.057
21,AATGTATAATTATAATGTACAAATAATATATAATAT [XGTACX_site5407],10.9 ± 0.4
22,TAAAAATAGTATACAACACACGAGGGAAAATAAAGT [CACACA_site3837],10.34 ± 0.099
23,ATACATTCTAATACGTGTACATATATATATATATAT [XGTACX_site1881],11.4 ± 0.81

row,Sequence,gcPBM binding intensity (ln)
1,TCATACATTTTCCTTGCACACATTTATAATTAATGT [CACACA_site614],10.5 ± 0.17
2,TCATTTCACAGACACACACACACAAGATATTTCCTT [CACACA_site7774],10.1 ± 0.11
3,TTCGACGAGAGCAAGTGTACTCTTGAATAATTTATA [XGTACX_site7613],11.3 ± 0.9
4,AATATATATAATAATTGTACAATACGTATGTTATAT [XGTACX_site8745],11 ± 0.54
5,TACGTATTTTAATATTTACACACTTATTTTTTATAT [CACACA_site7924],10.2 ± 0.13
6,ATAATTATATATTTATGTACGCATAAATATTTATAT [XGTACX_site5765],11.5 ± 1.2
7,AAAAAAATAATAAAATGTACAAATAAACACATAAAG [XGTACX_site5102],10.8 ± 0.39
8,TAGGTGTTAAAAAATACACACACAAAAAAAAAAAAA [CACACA_site7927],9.93 ± 0.45
9,AATGATTTTGATTAACGTACGTACAAATATATATAT [XGTACX_site6604],11.5 ± 0.82
10,AAGAATATTAATATAAATAAGTAAATAAATAAATAA [CACACA_negctrl_site417],9.78 ± 0.11
11,AAATAAAATTTTTGTTGTACTTATTTTTAGTATACT [XGTACX_site4254],11.5 ± 0.81
12,ACATACATACATACATACATACATACATACATACAT [XGTACX_negctrl_site315],10.6 ± 0.57
13,TTTTTTTTTTTTAGAGTACACACTTTTTTACATTTA [CACACA_site3836],11.4 ± 0.83
14,TATTATGTCTAAAATAACATATTAATATATTATTTC [CACACA_negctrl_site285],9.77 ± 0.11
15,TGTATGTATGTATTATTTGTTATTTTAATTTTTTTG [TGCATGCA_negctrl_site256],10.36 ± 0.085
16,TTATATATTTATAAATGTACATATAATTTTTTTATA [XGTACX_site4696],11.1 ± 0.67
17,TATACAAAATAACTAGCACACATATGTATAAACATA [CACACA_site9236],10.2
18,ATAAATAAATTTATACGTACACATAATATATATATA [XGTACX_site4634],11.6 ± 0.89
19,AGGTACTTTTTTAAAACACACATATAACATATACAC [CACACA_site6629],11.3 ± 1.1
20,AAATTACCCTTGTGTACACATATATTATCTGTATTA [CACACA_site4514],12 ± 1.4
21,TGTGTCAAATAATTAATGTCATATATATTTTGTATA [CACACA_negctrl_site1479],9.675 ± 0.078
22,TAAATTATAACGTGCACACATATTTAAAATGAAATG [CACACA_site2820],10.6 ± 0.45
23,TATATATATATAAGAAGTACAGAAAATTAGAAAAAA [XGTACX_site8773],11.7 ± 1.1

row,Sequence,gcPBM binding intensity (ln)
1,GTAAGATTTCTTGTTGCATGCGGTAAAAAGTAAAAT [TGCATGCA_site469],10.6 ± 0.41
2,TATAGGTAAATGGACACACACATATTTATATTTATA [CACACA_site7683],10.9 ± 0.58
3,GTGTAATATGAAATGTGTACACACGCACACACAAAA [XGTACX_site6180],11.7 ± 1.1
4,TATGTTTTTGAATGAGTGCATTAAAATAAAACATTT,10.2 ± 0.27
5,ATATATTTATATTTGTGTACATATTTATTATATTTA [XGTACX_site404],11.5 ± 0.67
6,ATATATATATAGTACGCACACATAGTTGTACATTAA [CACACA_site2787],12 ± 1.3
7,AAATATTTTGCATACACATGCAAATATTTTTTACAT [TGCATGCA_site554],9.8 ± 0.11
8,AGCGTATTATACTGACGTACATTTTATGTAACTCCA [XGTACX_site2715],11.4 ± 1.1
9,TTTTTCTTACATGAGTGTACACACTTTTTTTCAGAA [XGTACX_site138],11.7 ± 0.83
10,TACAGACATACATACACACATACATACAGACATACA [CACACA_site1941],10.1 ± 0.3
11,CTATAATAGAAGTGTACACACATATTTATGTCTGTA [CACACA_site7462],11.7 ± 0.93
12,ATTTAAGTAGTACATACACACACATATACAAAAAGA [CACACA_site9317],11.7 ± 1.3
13,GAACCGTTTTTATGTAGTACATATGTATATATATAT [XGTACX_site1577],11.6 ± 1.1
14,CCCCCCCACAGACACACACACATACATACCACATAT [CACACA_site2306],11.8 ± 0.76
15,TACATTTATAATAATACACACATAAATTTACATTTT [CACACA_site3463],10.1 ± 0.16
16,AAAAAAAAAATTAAAAGTACAGAAAATAAATAAATA [XGTACX_site7470],11.4 ± 0.82
17,ATTTTTTCTGTCTTAATTGGACCCACTGCAAATGGG [CACACA_negctrl_site1158],10.9 ± 0.54
18,ATATAATATATATGGTGTACATTTTTTAGTGCTATT [XGTACX_site1662],11.4 ± 0.76
19,AACAATGTTTTCTTGTGTACACATCATTAAAGAAAA [XGTACX_site4726],11.6 ± 0.88
20,TAGTATTGTAAAAAAAAAAAAGAAAAAAAAAAAAAA [CACACA_negctrl_site977],9.68 ± 0.15
